Data taken from article PMC4336329 (PLoS ONE, 2015).
In all, about 310,000 compounds went through this assay and about 14,000 (4.5%) showed an effect of 50% or more. The effect is printed as a negative number. Shown is part of a subset that was picked to be rich in strong results.
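Further: peak tail current of the secondary pulse compared with the same well before compound.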

What follows are molecules tested against human ether-à-go-go-related gene (hERG) potassium channel (human, UniProt Q12809) (assay: primary screen, population patch clamp on CHO cells stably expressing hERG; higher = less effect of the substance).
Sequence of human ether-à-go-go-related gene (hERG) potassium channel (Q12809 whole entry, looked up): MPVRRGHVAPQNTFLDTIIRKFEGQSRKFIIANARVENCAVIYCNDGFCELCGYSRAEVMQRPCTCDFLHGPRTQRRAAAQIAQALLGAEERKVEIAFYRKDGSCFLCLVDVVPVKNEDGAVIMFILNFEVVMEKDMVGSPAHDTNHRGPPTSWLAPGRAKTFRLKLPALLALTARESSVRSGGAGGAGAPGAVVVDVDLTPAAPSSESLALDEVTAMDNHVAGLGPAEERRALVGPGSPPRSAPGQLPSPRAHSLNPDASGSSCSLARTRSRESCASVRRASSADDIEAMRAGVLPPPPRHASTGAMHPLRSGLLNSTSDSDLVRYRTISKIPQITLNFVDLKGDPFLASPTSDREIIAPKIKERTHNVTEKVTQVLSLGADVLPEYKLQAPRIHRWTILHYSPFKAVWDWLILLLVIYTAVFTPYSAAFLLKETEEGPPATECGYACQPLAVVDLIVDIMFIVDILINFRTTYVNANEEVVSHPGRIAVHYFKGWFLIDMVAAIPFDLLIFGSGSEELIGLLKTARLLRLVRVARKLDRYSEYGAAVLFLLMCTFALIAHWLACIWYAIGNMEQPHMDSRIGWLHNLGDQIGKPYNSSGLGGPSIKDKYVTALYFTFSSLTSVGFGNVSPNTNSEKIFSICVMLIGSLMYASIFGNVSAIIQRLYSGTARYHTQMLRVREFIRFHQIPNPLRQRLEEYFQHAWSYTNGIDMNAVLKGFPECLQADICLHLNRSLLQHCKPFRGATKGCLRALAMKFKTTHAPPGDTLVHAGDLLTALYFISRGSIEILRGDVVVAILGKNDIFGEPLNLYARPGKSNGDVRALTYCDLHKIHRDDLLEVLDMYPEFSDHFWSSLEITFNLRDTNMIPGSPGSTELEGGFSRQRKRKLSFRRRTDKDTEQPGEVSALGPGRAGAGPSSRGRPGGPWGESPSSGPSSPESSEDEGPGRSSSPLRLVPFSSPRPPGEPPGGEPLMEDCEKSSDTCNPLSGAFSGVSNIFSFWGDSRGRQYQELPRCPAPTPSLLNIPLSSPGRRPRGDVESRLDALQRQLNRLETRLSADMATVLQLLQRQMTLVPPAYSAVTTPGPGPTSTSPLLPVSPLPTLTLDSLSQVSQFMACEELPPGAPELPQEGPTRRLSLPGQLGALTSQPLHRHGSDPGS
With `Nc1cc(=O)[nH]c(SCC(=O)Nc2ccccc2Sc2ccccc2)n1` the “hERG current change (%, negative = inhibition) at 10uM” value was 6.15%. In the case of `O=C1NC2=C(CCc3ccccc32)C(c2ccccc2)N1` (stereo not drawn), the “hERG current change (%, negative = inhibition) at 10uM” value is reported as -20.8%. In the case of `Cc1cccc(CN2CCN(Cc3ccc(-n4cccn4)cc3)CC2CCO)n1` (stereo not drawn), the “hERG current change (%, negative = inhibition) at 10uM” value is reported as -30.2%. In the case of `CSc1cccc(NC(=S)N(CCC(C)C)C2CCN(C(C)=O)CC2)c1`, the “hERG current change (%, negative = inhibition) at 10uM” value is reported as -23.3%. For `Cc1cc(SCC(=O)NN=C2CCN(C(C)C)CC2)c(C)cc1Br`, the “hERG current change (%, negative = inhibition) at 10uM” value was -69.4%. For `COc1ccc(CCNc2nc(N3CCOCC3)nc(N3CCOCC3)n2)cc1OC`, the “hERG current change (%, negative = inhibition) at 10uM” value was 3.45%. `CCc1ccc(CNC(=O)C2Cc3cc(S(=O)(=O)N4CCCC4)ccc3N2C(C)=O)cc1` (stereo not drawn) was tested, and the “hERG current change (%, negative = inhibition) at 10uM” value was -25.9%. With `O=C(CC1SC(=Nc2ccc(OC(F)F)cc2)N(CCN2CCOCC2)C1=O)Nc1ccc(F)cc1F` (stereo not drawn) the “hERG current change (%, negative = inhibition) at 10uM” value was -82.9%. In the case of `O=C(NC1CCN(Cc2ccccc2)CC1)C1CCN(S(=O)(=O)c2cccc3nsnc23)CC1`, the “hERG current change (%, negative = inhibition) at 10uM” value is reported as -23.7%. With `CCOC(=O)C1(CCOc2ccccc2)CCN(CC2CC2)CC1` the “hERG current change (%, negative = inhibition) at 10uM” value was -47.4%. In the case of `CN1CCN(c2ccccc2NC(=O)Cc2ccc(Cl)cc2)CC1`, the “hERG current change (%, negative = inhibition) at 10uM” value is reported as -73.4%. With `CCCCN(C(=O)NC(=O)Nc1ccccc1OC)S(C)(=O)=O` the “hERG current change (%, negative = inhibition) at 10uM” value was -2.42%. `COCCN1C(=O)/C(=C/c2ccc(OCc3ccc(C(=O)O)cc3)c(OC)c2)SC1=Nc1ccccc1` was tested, and the “hERG current change (%, negative = inhibition) at 10uM” value was 7.58%. In the case of `O=C(NCCC1CCCCN1S(=O)(=O)c1cccs1)C(=O)Nc1cccc(F)c1` (stereo not drawn), the “hERG current change (%, negative = inhibition) at 10uM” value is reported as -50.1%. `O=[N+]([O-])c1ccc(CSC2=NCCS2)cc1` was tested, and the “hERG current change (%, negative = inhibition) at 10uM” value was -15.3%. In the case of `COc1cccc(NC(=O)C(c2ccccc2)N2CCN(CC(=O)N3CCOCC3)CC2)c1` (stereo not drawn), the “hERG current change (%, negative = inhibition) at 10uM” value is reported as -36.8%. For `Br.Cc1ccccc1OCC(=O)NN1Cc2ccccc2C1=N`, the “hERG current change (%, negative = inhibition) at 10uM” value was -0.416%. With `O=C(c1ccc2c(c1)N(Cc1ccc(F)cc1)CCS2)N1CCC2(CC1)OCCO2` the “hERG current change (%, negative = inhibition) at 10uM” value was -57.1%. With `CC1Cc2ccccc2N1C(=O)COC(=O)Cc1ccc(F)cc1` (stereo not drawn) the “hERG current change (%, negative = inhibition) at 10uM” value was -13.9%. With `COc1ccc(NC(=O)CN2CCN(c3ccccc3)CC2)cc1` the “hERG current change (%, negative = inhibition) at 10uM” value was 1.85%. `COc1cc2c(cc1OC)C(=O)Cc1ccc3c(c1CN(C)CC2)OCO3` was tested, and the “hERG current change (%, negative = inhibition) at 10uM” value was -54.1%. With `CN1/C(=C\C=C\C2=[N+](C)c3ccc4ccccc4c3C2(C)C)C(C)(C)c2ccccc21.[O-][Cl+3]([O-])([O-])[O-]` the “hERG current change (%, negative = inhibition) at 10uM” value was -75.7%. With `Oc1cc2c(cc1CN1CCN(c3ccc(F)cc3)CC1)OCO2` the “hERG current change (%, negative = inhibition) at 10uM” value was -1.5%. For `COCCn1nnnc1C(c1ccccc1)N1CCN(C(=O)c2ccco2)CC1.Cl` (stereo not drawn), the “hERG current change (%, negative = inhibition) at 10uM” value was 16.7%. `CN1CCN(C(=O)Nc2cccc(-c3ccccc3)c2)CC1` was tested, and the “hERG current change (%, negative = inhibition) at 10uM” value was -3.63%. `COc1ccccc1CCN1CCCC(CN(C)C(=O)CCC(=O)N(C)C)C1` (stereo not drawn) was tested, and the “hERG current change (%, negative = inhibition) at 10uM” value was 9.14%. With `COc1ccc(-c2cc(C(=O)N3CCN(c4ccccc4OC)CC3)no2)cc1OC` the “hERG current change (%, negative = inhibition) at 10uM” value was -0.868%. With `CCC(=O)n1nc(-c2ccco2)nc1N` the “hERG current change (%, negative = inhibition) at 10uM” value was 10.8%. In the case of `Cn1c(=O)c2nc(-c3ccccc3)oc2c2ccccc21`, the “hERG current change (%, negative = inhibition) at 10uM” value is reported as -1.46%. In the case of `O=C(CCc1nnc2n(Cc3ccc(Cl)cc3)c(=O)c3ccccc3n12)N1CCN(c2ccccn2)CC1`, the “hERG current change (%, negative = inhibition) at 10uM” value is reported as -57%. In the case of `O=C(O)CSc1cc(C(=O)c2ccccc2O)cn2c(=O)c3c(-c4ccccc4)csc3nc12`, the “hERG current change (%, negative = inhibition) at 10uM” value is reported as -1.71%. `O=C(N/N=C/c1cccnc1)c1ccc([N+](=O)[O-])cc1` was tested, and the “hERG current change (%, negative = inhibition) at 10uM” value was -7.74%. `CC(C(=O)NC1CCCC1)N(C(=O)CS(=O)CC(=O)Nc1ccc(F)cc1)c1ccc2c(c1)OCCO2` (stereo not drawn) was tested, and the “hERG current change (%, negative = inhibition) at 10uM” value was -3.58%. For `CN1CCN(c2ccc([N+](=O)[O-])cc2NC(=O)c2ccccc2Cl)CC1`, the “hERG current change (%, negative = inhibition) at 10uM” value was -71.1%. For `Cc1ccc(S(=O)(=O)N(C)C)cc1NC(=O)CN1CCN(Cc2ccccc2)CC1.Cl`, the “hERG current change (%, negative = inhibition) at 10uM” value was -24.8%. In the case of `CC(C)(C)C(=O)NC1CCSC1=O` (stereo not drawn), the “hERG current change (%, negative = inhibition) at 10uM” value is reported as 8.46%. For `Cc1cc(C)c2c(n1)nn1c(N3CCN(c4ccccc4C)CC3)cc(C)nc21`, the “hERG current change (%, negative = inhibition) at 10uM” value was 7.78%. For `Cc1ccc(OCC(=O)NNC(=O)CSc2ncnc3sc(C)c(C)c23)cc1`, the “hERG current change (%, negative = inhibition) at 10uM” value was 39.6%. `COC(=O)C(C#N)c1nc2ccccc2nc1N1CCN(Cc2ccc3c(c2)OCO3)CC1` (stereo not drawn) was tested, and the “hERG current change (%, negative = inhibition) at 10uM” value was -2.48%. For `COc1ccccc1N1CCN(C(=O)Nc2cccc(Cl)c2)CC1`, the “hERG current change (%, negative = inhibition) at 10uM” value was -28.2%. In the case of `O=C(CCc1nnc2n(Cc3ccc(F)cc3)c(=O)c3ccccc3n12)NCCN1CCOCC1`, the “hERG current change (%, negative = inhibition) at 10uM” value is reported as -20.3%. With `CC1(C)CC(c2csc(N)n2)CCO1` (stereo not drawn) the “hERG current change (%, negative = inhibition) at 10uM” value was 2.95%. For `O=C(Nc1ccc(N2CCN(C(=O)c3ccccc3)CC2)cc1)c1ccc(Br)o1`, the “hERG current change (%, negative = inhibition) at 10uM” value was -75.9%. In the case of `Cc1cc(C(=O)N2CCN(c3ccccc3)CC2)c(C)o1`, the “hERG current change (%, negative = inhibition) at 10uM” value is reported as -1.46%. `CCCCn1c(SCC(=O)NC2CCCC2)nnc1-c1ccco1` was tested, and the “hERG current change (%, negative = inhibition) at 10uM” value was -54.8%.
